About 13,000 (27%) of roughly 48,000 compounds showed an effect of 50% or more. Some of the results follow.
The compounds below were run on Wolbachia pipientis (assay: Anti-Wolbachia Cell-Based Screen). Conditions: 5 µM.
Type: functional
Design: scale not given: in the data most compounds retested in dose-response had high values

Row | SMILES | Percent Effect
1 | CC(C)N(C)C(=O)CN1C(=O)OC[C@@H]1c1ccccc1 | -15.23%
2 | CNS(=O)(=O)Cc1cccc(CNCc2ccsc2)c1 | -11.11%
3 | Cc1nc(N(C)C)ncc1C(=O)NCCc1csc(-c2cnccn2)n1 | -3.2%
4 | Cc1ccc(C(=O)O)cc1S(=O)(=O)N(C)c1cccc(C#N)c1 | 8.363%
5 | CC(C)N1CCOCC2(CN(Cc3cccs3)CCO2)C1.O=C(O)C(F)(F)F.O=C(O)C(F)(F)F (stereo unspecified) | 7.639%
6 | Cc1cn2c(CN(C)C(=O)c3cnc(N)c(Cl)c3)c(C)nc2s1 | 7.837%
7 | CC(=O)Nc1ncc(S(=O)(=O)N2CCN(C3CCCCC3)CC2)s1 | -4.636%
8 | Cc1noc(C2CCCN(C(=O)c3cc(-c4ccccc4)on3)C2)n1 (stereo unspecified) | 95.63%
9 | CC(=O)NC(=O)C1(CCCc2ccncc2)CCN1 (stereo unspecified) | 96.13%
10 | CN(CCN1CCCCCC1)C(=O)c1cc(CN2CCCC(O)C2)on1 (stereo unspecified) | -22.76%
11 | Cc1nccn1-c1cc(CNC(=O)c2ccccn2)ccn1 | -23.44%
12 | Cc1ncc(CNCC(=O)NCC(F)(F)F)n1-c1ccccc1 | -11.81%
13 | CC(C)CN1CC(C(=O)N(C)CCc2cn[nH]c2)CC1=O (stereo unspecified) | -9.129%
14 | OCCc1cc(CC2(NCc3ccc(C(F)(F)F)cc3)COC2)no1 | 1.711%
15 | CCNC(=O)C1(Cc2ccc(-c3ccccc3)cc2)CCCNC1 (stereo unspecified) | 160.5%
16 | CN(Cc1ccc(F)cc1)C(=O)NCc1nnc2n1CCCCC2 | -12.53%
17 | c1ccc(-c2nnc([C@H]3CCN(C4CCOCC4)C3)o2)cc1 | -19.45%
18 | COC(=O)CNC(=O)c1sccc1N(C)S(=O)(=O)c1ccc(Cl)cc1 | 108.4%
19 | CCOc1ccnc(N2CCN(C(=O)c3ccn(C)c(=O)c3)CC2)n1 | 88.48%
20 | CC(C)(C)Nc1c(C2CCN(C(=O)C(C)(C)C)CC2)nc2ccccn12 | 124.8%
21 | COCCN1CCCC2(CCN(c3ncc(Cl)cc3Cl)C2)C1=O (stereo unspecified) | 5.155%
22 | CS(=O)(=O)N[C@@H]1CN(Cc2ccccc2)C[C@@H]2CCCO[C@@H]21 | -3.887%
23 | CNC(=O)c1cccc(NC(=O)NCc2ccc(SC)cc2)c1C | -19.71%
24 | Cc1cccnc1C(Nc1nccc(C2CCCC2)n1)C1CC1 (stereo unspecified) | -13.6%
25 | CC(NCC1CCN(CCO)CC1)c1ccc(Cl)cc1 (stereo unspecified) | 5.926%
26 | Cc1sc2nc(SC(C)c3nc(C(C)(C)C)no3)nc(N)c2c1C (stereo unspecified) | 10.97%

Row | SMILES | Percent Effect
27 | Cc1nc(C(=O)N2CCCC(n3cncn3)C2)cs1 (stereo unspecified) | -4.147%
28 | CNC(=O)C1(c2cnccn2)CCCN1C(=O)c1ccc(OC)cc1 (stereo unspecified) | 106.6%
29 | CN(C)CC(=O)N1Cc2nnn(C)c2C(COCC2CC2)C1 (stereo unspecified) | -6.376%
30 | CC(=O)N1CCCC1C(=O)NCCOc1c(C)cccc1C (stereo unspecified) | 70.88%
31 | CNC(=O)Cc1noc(Cc2cccc(Br)c2)n1 | 1.573%
32 | COc1cc2c(c(OC)c1OC)CCN(CCn1cncn1)CC2 | 66.41%
33 | Cc1ccc(Oc2ncccc2CNS(=O)(=O)N2CCOCC2)cn1 | 3.348%
34 | CC(=O)c1cccc(NC(=O)Cn2cnc(-c3cccs3)cc2=O)c1 | 8.004%
35 | O=C(NC1CCCC1)C1Cc2nc(-c3ccsc3)sc2N1CC1CC1 (stereo unspecified) | 63.55%
36 | c1ccc(N2CCN(Cc3cnc(C4CCCCO4)nc3)CC2)nc1 (stereo unspecified) | 112.3%
37 | O=C(CN1CCCCC1)NCc1cccnc1-n1cnc2ccccc21 | -3.687%
38 | O=C(C1CCN(c2ccnc3ccc(Br)cc23)CC1)N1CCOCC1 | 20.8%
39 | CCC(=O)N1CCC(c2ncncc2C)CC1 | 105.8%
40 | CNC(=O)CN1CCC(CN(C)Cc2ccncc2Cl)CC1 | 104.1%
41 | N#Cc1cccc(N2CC3(CCN(C(=O)c4cccnc4)C3)CC2=O)c1.O=C(O)C(F)(F)F (stereo unspecified) | 6.163%
42 | CC(=O)N(C)Cc1ncn2c1CN(C(=O)CC1CC1)CCC2 | 104.9%
43 | Cc1n[nH]c(C2CN(CCCOc3ccc(F)cc3)CCO2)n1 (stereo unspecified) | -9.596%
44 | Cc1ccc(S(=O)(=O)Nc2ccc(=O)n(C)c2)cc1 | -12.63%
45 | CN(Cc1csc(-c2cccs2)n1)C(=O)CCn1ccccc1=O | -2.021%
46 | CC(C)Cc1noc(-c2ccc(NCc3noc(C(C)C)n3)nc2)n1 | 13.03%
47 | O=C(NCc1nc(C2CC2)no1)N1CCOC(c2ccccc2)C1 (stereo unspecified) | -16.91%
48 | Cc1nc(N)sc1C(=O)N1CCCC(c2nccn2CCCN(C)C)C1 (stereo unspecified) | 8.356%
49 | Cc1cn[nH]c1C1COCCN1Cc1cscn1 (stereo unspecified) | 126.8%
50 | O=C(O)c1cn(CC2CCCN(c3ccc4ccccc4n3)C2)nn1 (stereo unspecified) | -23.62%
51 | Nc1nccc(C2CCCN2CCc2ccccc2)n1 (stereo unspecified) | 168.1%
52 | COCC1CC2(CCN(C(=O)c3ccc(F)c(Cl)c3)CC2)CO1 (stereo unspecified) | -3.157%

Row | SMILES | Percent Effect
53 | COc1c(CNC2CCCOc3ccc(F)cc32)c(C)nn1C.Cl (stereo unspecified) | -15.22%
54 | CC(C)N(C)C(=O)c1ccc(CNc2ncc(C#N)cc2Cl)cc1 | -8.928%
55 | CC(C)c1cc(C(=O)N2CCN(c3cccc(C(=O)O)c3)CC2)n(C)n1 | 1.445%
56 | CC(C)c1nc(CN(C)C(=O)CNS(=O)(=O)c2cccs2)no1 | -26.42%
57 | CC(C)(C)OC(=O)NC1(c2noc(-c3ccco3)n2)CCC1 | -13.08%
58 | Cc1ccc(S(=O)(=O)n2ccc(C(=O)NCC(F)(F)F)c2)cc1 | 31.33%
59 | Cc1cc(N2CCC(NS(C)(=O)=O)CC2)nc(C(C)C)n1 | 66.62%
60 | CC(NC(=O)CCc1nc(C(C)(C)C)no1)c1nnc2n1CCC2 (stereo unspecified) | 1.388%
61 | Cc1cc(N2CCC(n3cc(CN4CCC[C@@H]4CO)nn3)CC2)ccn1 | -20.23%
62 | CN(Cc1nnnn1C1CC1)c1cccc2ccccc12 | -12.9%
63 | CC1c2ncc(CN3CCN(C)CC3)n2CCN1Cc1cccnc1.O=C(O)C(F)(F)F.O=C(O)C(F)(F)F.O=C(O)C(F)(F)F.O=C(O)C(F)(F)F (stereo unspecified) | 3.329%
64 | CCOCc1ccccc1NC(=O)NC1CCN(c2ncccn2)CC1 | 3.518%
65 | N#Cc1cccc(OCC(=O)N(Cc2ccsc2)C2CC2)c1 | -11.35%
66 | CCN1CCC(N2C[C@@H](C(=O)O)[C@H](c3cccc(OC)c3)C2)CC1 | 12.25%
67 | CC(=O)NCC(=O)NCC1Cn2nnc(-c3cccc(F)c3)c2CO1 (stereo unspecified) | -8.609%
68 | O=C(NCc1c(F)cccc1Cl)c1cc(CN2CCCC(O)C2)on1 (stereo unspecified) | -0.1537%
69 | Cn1nc2c(cc1=O)CN(c1nc3ccccc3s1)CC2 | 9.519%
70 | Cc1ccc(NCc2ccccc2C#N)cc1-n1cnnn1 | 14%
71 | COc1cccc(CN(C)C(C)c2ccon2)c1OCCn1ccnc1 (stereo unspecified) | 6.714%
72 | Cc1cc(CN2CCN(c3ccnc(-c4ccccc4)n3)CC2)no1 | 122.7%
73 | CC(C)OCCCNC(=O)NC(C)c1ccc(-n2cncn2)cc1 (stereo unspecified) | 21.75%
74 | CN(Cc1ccc(C(=O)Nc2sccc2C#N)cc1)Cc1ccno1 | -5.875%
75 | Cc1ccccc1N1CC2(CCN(c3nncs3)C2)CC1=O (stereo unspecified) | 115.5%
76 | CC(C)[C@H]1CN(S(C)(=O)=O)C[C@@H]1NC(=O)c1ccnc(N)c1 | -108.5%
77 | COCc1cncc2c1CCN(C(=O)c1cscn1)C2 | 104.1%
78 | O=C1NCCCCC1NCc1csc(-c2ccsc2)n1 (stereo unspecified) | -2.584%

Row | SMILES | Percent Effect
79 | Cc1n[nH]c(C)c1CCN(C)C(=O)C(c1cccnc1)N1CCOCC1 (stereo unspecified) | 1.239%
80 | CN(C)CCOCc1cncc2c1CCN(C(=O)c1cscn1)C2 | 84.03%
81 | CCn1c(CN2CCCC(Cn3cncn3)C2)nc2c(F)cccc21 (stereo unspecified) | -3.133%
82 | Cc1nnc2n1CCN(Cc1csc(-c3ccsc3)n1)C2 | 121.4%
83 | O=C(NC[C@]12COC[C@H]1CN(Cc1nccs1)C2)N1CCCC1.O=C(O)C(F)(F)F | 28.78%
84 | COC(=O)N1CCc2ccccc2C1C(=O)NCC(F)(F)F (stereo unspecified) | 5.157%
85 | CCN1CCc2cc(C(=O)N(C)C)c(NCC3CC3)nc2CC1 | 103.3%
86 | Cn1nc(C2CCCN(Cc3ccc(F)cc3F)C2)c2nccnc21 (stereo unspecified) | 118.1%
87 | CCn1cc(-c2nccnc2C2CCCN(C(C)=O)C2)cn1 (stereo unspecified) | 156.7%
88 | O=C1Nc2ccccc2C1C1CCN(C(=O)C2CC2)CC1 (stereo unspecified) | -3.481%
89 | C[C@@H]1CN(S(=O)(=O)N2CCCC2)CC[C@@]1(O)C1CCOCC1 | -9.489%
90 | Cc1noc(C)c1C(=O)NCCc1cccs1 | -0.0309%
91 | CN(CCC1CCOCC1)[C@@H]1c2ccccc2C2(CCNCC2)[C@H]1O | -1.046%
92 | CS(=O)(=O)N1CCC2(CC1)CC(CC(=O)NC1CC1)c1ccccc12 (stereo unspecified) | 17.75%
93 | COCC1CC2(CCN(Cc3cnn(C)c3)CC2)CN1c1ncccn1.O=C(O)C(F)(F)F.O=C(O)C(F)(F)F (stereo unspecified) | -8.289%
94 | NC(=O)CC1CCN(C(=O)NCc2ccccc2-n2cccn2)CC1 | 4.172%
95 | O=C(C[C@@H]1COC[C@H]2CN(Cc3ccc(F)cc3)C[C@@H]12)N1CCCCO1.O=C(O)C(F)(F)F | 6.294%
96 | COCC1CCN(C(=O)c2cc(O)nc(CC(C)C)c2)CC1 | 9.231%
97 | Fc1cccc(Cl)c1CN1CCC(c2n[nH]c3ncccc23)CC1 | 100.4%
98 | CC(C)c1nn(C)c(N(C)C)c1CNCc1cccnc1 | 3.817%
99 | O=C(c1cnn(-c2ccccc2)c1)N1CCN(c2cnccn2)CC1 | -7.881%
100 | O=C(c1ccc2c(c1)CCC2)N1CCN(c2ccc(Cl)cn2)CC1 | -15.66%
101 | CC(C)(C)CN[C@@H]1CO[C@H](CNC(=O)C2CCCC2)[C@H]1O | -14.33%

From ChEMBL document CHEMBL3988442, “University of Dundee, Small-Polar-MMV Screening Library” (2021)
